Bioassay records as filed in PubChem BioAssay.
D1 antagonist – human D1 dopamine receptor antagonism. hit rate 3.2% among 360,000. AID 504652. P21728. HEK293 TREx D1 cells, calcium flux, dopamine EC80; hits give low values. activity change, negative = inhibition, % at 10 µM; in the data active = activity change below about -30%; note: % is set by controls: 0 for no effect and ±100 for the full control effect
Target sequence (P21728 whole entry, looked up): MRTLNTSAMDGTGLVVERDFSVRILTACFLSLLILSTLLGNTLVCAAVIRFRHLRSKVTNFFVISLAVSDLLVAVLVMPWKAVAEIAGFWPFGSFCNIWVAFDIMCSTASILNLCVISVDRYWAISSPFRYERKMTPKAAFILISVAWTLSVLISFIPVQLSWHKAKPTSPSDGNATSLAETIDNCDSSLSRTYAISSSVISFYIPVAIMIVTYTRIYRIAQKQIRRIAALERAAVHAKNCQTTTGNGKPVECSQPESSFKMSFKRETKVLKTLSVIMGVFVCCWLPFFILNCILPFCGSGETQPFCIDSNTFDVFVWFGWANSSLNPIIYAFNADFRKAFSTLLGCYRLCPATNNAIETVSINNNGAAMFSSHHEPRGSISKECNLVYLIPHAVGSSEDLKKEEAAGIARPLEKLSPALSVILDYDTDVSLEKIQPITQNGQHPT
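Antagonism measured as reduced calcium response to an EC80 dopamine addition following 180 s compound pre-read; cells were inducible HEK293 Trex D1 plated overnight at 30 C, read kinetically at 1 cycle/sec.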
D1 potentiator – human D1 dopamine receptor positive modulation | P21728 | HEK293 TREx D1 cells, calcium flux, dopamine EC20 potentiation | hit rate 0.036% among 360,000 | AID 504651 | potentiation, % at 10 µM; in the data active = potentiation above about 30%; note: 0% is about no effect
D3 ag – activates the human D3 dopamine receptor. D3R DiscoveRx beta-arrestin cells, luminescence, 90 min. max activation, %. hit rate 0.58% among 410,000. AID 652048; in the data active = max activation above about 30%; note: 0% is about no effect
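Cells at 1500/well, incubated overnight, then treated with pinned compounds (dopamine as control) for 90 min at 37 degrees C. DiscoveRx reagent added for 30 - 60 minutes at room temperature; luminescence read.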
DRD3 antagonist – blocks the human D3 dopamine receptor; D3R cells, DiscoveRx beta-arrestin luminescence, antagonist mode; hits give low values; hit rate 2.5% among 360,000; AID 652054; max response, negative = inhibition, %; in the data active = max response below about -50%; inconclusive = no clear call, values can overlap the other calls; note: % is set by controls: 0 for no effect and ±100 for the full control effect
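Cells expressing the human receptor were seeded at 1500 cells/well, incubated overnight at 37 degrees C in 5% CO2, then exposed to library compounds with dopamine controls for 90 minutes at 37 degrees C before luminescent detection.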
D1 ag – activates the human D1 dopamine receptor; P21728; HEK293 T-REx D1 cells, calcium flux, agonist mode; AID 504660; hit rate 1% among 360,000; activation, % at 2 µM; in the data active = activation above about 30%; note: 0% is about no effect
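Agonism was scored from calcium flux recorded over 180 s (1 read/s) after pintool compound addition, following a 10-cycle baseline. Cells were inducible force-coupled HEK293 TREx D1, plated overnight at 30 C and loaded with no-wash calcium dye.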
Starred values were filed as active, the others as inactive; ? = inconclusive; . = no result shown. In the library only some 6.1% were active in any assay of this set; here they are far more common.

SMILES | D1 antagonist | D1 potentiator | D3 ag | DRD3 antagonist | D1 ag
CCCCOC(=O)Nc1nnc(-c2ccccc2OC)s1 | -1 | -2 | -5 | 15 | 4
CCN1CCN(c2nc(Nc3ccc(OC)cc3)nc(N)c2[N+](=O)[O-])CC1 | 5 | 10 | -27 | -54* | 1
COc1cccc(C(=O)N2CCc3cc(OC)c(OC)cc3C2COc2ccc3c(C)cc(=O)oc3c2)c1 (stereo unspecified) | -27 | -1 | 8 | . | 2
CCCCNC(=O)NC12CC3CC(CC(C3)C1)C2 | -7 | -2 | -3 | -4 | 0
O=[N+]([O-])c1ccc(S(=O)(=O)c2cccc(C(F)(F)F)c2)nc1 | . | . | -33 | -126* | .
COc1ccc(/C=N/OCC(=O)Nn2c(C)nc3ccccc3c2=O)cc1 | -2 | 5 | 33* | 8 | 1
CCc1ccc(-c2cc3c(N4CCN(c5ccccc5)CC4)nccn3n2)cc1 | -16 | -1 | -2 | . | 5
COc1cc(C2NC(=O)c3c(sc4c3CCN(C)C4)N2)ccc1OC(=O)c1ccccc1 (stereo unspecified) | 1 | 4 | -20 | . | 38*
COc1ccc2c(c1)Cc1sc(NC(=O)c3ccc(Cl)cc3)nc1-2 | -5 | 0 | -6 | . | 1
COc1ccccc1-c1nc2c(c(SCc3cc(C)ccc3C)n1)Cc1c(CO)cnc(C)c1O2 | 1 | -2 | 0 | . | 1
CCOC(=O)c1sc(NC(=O)/C=C/c2cnn(C)c2C)c(C(=O)OC(C)C)c1C | 3 | 3 | 35* | 9 | 3
O=C(c1cc([N+](=O)[O-])ccc1Cl)N1c2ccccc2Sc2ccccc21 | -37* | -7 | 16 | 12 | 3
CCOc1cc2c(cc1OCC)CN(C(=O)c1cccc(S(=O)(=O)N3CCCC3)c1)CC2 | -36* | 1 | 1 | 8 | 0
COc1ccc(S(=O)(=O)N2c3ccccc3OCC2C)cc1 (stereo unspecified) | 12 | 2 | -7 | -11 | -1
COc1cccc(-c2nnc3sc(CN4CCCCC4)cn23)c1 | 13 | -4 | -21 | . | 1
CC(=O)N1CCCc2cc(S(=O)(=O)NCc3ccc(OC(C)C)cc3)ccc21 | 1 | -4 | -2 | . | 7
O=C(/C=C/c1ccc2c(c1)OCO2)N1CCN(c2ccc(Cl)cc2)CC1 | 0 | 7 | -3 | -7 | 3
CCCN(Cc1cccs1)C(=O)Nc1ccc(Br)c(C)c1 | -4 | -3 | -1 | . | 2
CN(c1ccc(OCCOc2ccccc2Cl)cc1)S(=O)(=O)c1ccccc1 | . | . | 0 | 12 | .
CCCN(C(=O)c1sc2nc3n(c(=O)c2c1C)CCCC3)c1ccccc1C | 5 | 1 | 7 | . | 3
CCOC(=O)COc1ccc2c(C)c(CCN(CC)CC)c(=O)oc2c1Cl | . | . | -5 | . | .
O=C1CC(c2nc(-c3cccc(Cl)c3)no2)CN1c1ccc2c(c1)OCCO2 (stereo unspecified) | -9 | -1 | 8 | . | 15
O=C(COC(=O)c1c2c(nc3ccccc13)/C(=C\c1cccs1)CCC2)Nc1ccccc1 | -4 | -2 | 38* | 43 | 4
CCN(Cc1cnn(C)c1)C(=O)c1ccc(OC2CCN(S(=O)(=O)N(C)C)CC2)cc1 | -42* | -5 | 3 | 1 | 9
Cc1ccc(S(=O)(=O)/N=C2/NC(=O)/C(=C/c3cccnc3)S2)cc1 | -35* | 2 | -8 | 0 | 3
SMILES | D1 antagonist | D1 potentiator | D3 ag | DRD3 antagonist | D1 ag
O=c1nc2ccccc2c2n1CC(CN1CCN(C(c3ccccc3)c3ccccc3)CC1)N2 (stereo unspecified) | 17 | -7 | -10 | -77* | 1
Cc1ccccc1CNC(=O)CCC(=O)N1CC2CCCN2c2ccccc21 (stereo unspecified) | -12 | -6 | 4 | . | 9
Cc1ccc(NC(=O)CN2C(=O)CSc3ccc(S(=O)(=O)N(C)C)cc32)c(C)c1 | -9 | -1 | -14 | . | 3
Cc1ccc(S(=O)(=O)NNC(=O)C2Cc3c(ccc4ccccc34)O2)cc1 (stereo unspecified) | -23 | -3 | -3 | 10 | 33*
O=C(N1CCc2ccc(S(=O)(=O)N3CCN(S(=O)(=O)c4ccc5c(c4)OCCO5)CC3)cc2C1)C(F)(F)F | -19 | -5 | . | . | 2
COc1cccc(CNC(=O)c2ccc(-c3nc(CS(=O)(=O)c4ccccc4)c(C)o3)cc2)c1 | -8 | -1 | -7 | . | 5
